Compound activity: PubChem BioAssay, several laboratories
This is a sample that favours compounds with a hit; in the whole collection about 2.2% have one here.
Ba/F3 V617F tox = loss of viability in JAK2V617F-driven Ba/F3 cells. Ba/F3 EpoR-JAK2V617F viability, ATP luminescence. inhibition, % at 5.6 µM. 220,000 compounds, 1.1% hits. AID 1446;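 active = inhibition above the campaign mean plus 3 SD over all tested compounds, cut at about 24% in these data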;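 note: cytokine-independent growth of Ba/F3 cells driven by EpoR plus mutant JAK2; 0% = DMSO-treated cells and 100% = JAK inhibitor I control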
BaF3 tox = counter-screen for JAK2V617F inhibitors: parental Ba/F3 viability inhibitors; CellTiter-Glo ATP luminescence; inhibition, % at 5.6 µM; 220,000 compounds, 1.1% hits;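 active = inhibition above a per-campaign cutoff, the mean inhibition of all tested compounds plus 3 SD, cut at about 27% in these data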;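 note: 0% = DMSO wells and 100% = JAK Inhibitor I control wells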
aSyn UTR inh = MLPCN primary screen, SNCA 5' untranslated region; alpha-synuclein 5'UTR reporter, inhibitor activity; inhibition, % (tested at 7.5 µM); 300,000 compounds, 0.82% hits; AID 1813; in the data active = inhibition above about 60%;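 note: H4 neuroglioblastoma cells stably carrying SNCA 5'UTR luciferase fusion; 0% = DMSO wells and 100% = positive control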
APP 5UTR inh = APP translation inhibition. inhibition, % at 2 µM. 190,000 compounds, 0.82% hits. SH-SY5Y APP 5'UTR-luciferase reporter, luminescence;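 active = inhibition above a set limit, derived from the sample mean plus 3 SD, cut at about 45% in these data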
IEC-6 tox = kills IEC-6 intestinal cells in KLF5 counter-screen. IEC-6 cytotoxicity, luminescence viability. inhibition, % at 5 µM. 290,000 compounds, 0.78% hits; in the data active = inhibition above about 22%;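 note: 0% = plate median of test compound wells and 100% = cytotoxic reference compound wells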
KLF5 inh = kruppel-like factor 5 inhibition. DLD-1 KLF5 promoter-luciferase reporter, luminescence. 290,000 compounds, 0.23% hits. inhibition, % at 5 µM;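 active = inhibition above a per-plate limit of that plate's mean compound inhibition plus 3 SD, cut at about 60% in these data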;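 note: 0% = DMSO wells and 100% = LY294002 at 200 µM; higher means less KLF5 promoter-driven luciferase light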
Numbers without * were called inactive; / = not tested or not shown.

SMILES	Ba/F3 V617F tox	BaF3 tox	aSyn UTR inh	APP 5UTR inh	IEC-6 tox	KLF5 inh
Cc1ccc(-n2c(C)cc(C(=O)NS(=O)(=O)c3ccc(C)cc3)c2C)cc1	-1	4	-22	-22	4	-28
CC(=O)/C=C/c1ccccc1O	2	2	-25	-4	6	-14
Cc1cc(C(=O)NC2CCCc3c2cnn3-c2ccc(C)c(C)c2)nc(C)n1 (configuration not stated)	/	/	-2	/	3	-1
COCC(=O)N1CCC(Oc2ccc(C(=O)NCc3cc(C(C)C)no3)cc2)CC1	/	/	7	/	3	-1
O=C(Cn1ncc(Cl)c(Cl)c1=O)c1ccc(Cl)cc1	17	1	-22	81*	13	0
C=CCSc1nc2ccccc2n1C(=O)/C=C/c1cc(OC)c(OC)c(OC)c1	2	1	-172	58*	4	5
O=C(NC1CCCCC1)c1cccc(OCc2ccccc2)c1	/	/	0	/	3	-17
COC(=O)c1c(NC(=O)c2ccc(OC(C)C)cc2)sc2c1CC(C)(C)NC2(C)C	-5	1	103*	-1	0	-17
Cc1nc(-c2ccc(F)cc2)c(CC(=O)N2CCN(S(=O)(=O)c3cccc(F)c3)CC2)s1	/	/	-1	/	/	/
CCOc1ccc(NC(=O)CCN2CCN(C)CC2)cc1	/	/	5	/	-1	-9
COc1ccc2nc(C)cc(Nc3ccc(C)cc3)c2c1	/	/	27	/	4	-28
Fc1ccccc1/C=N/NC(=S)Nc1ccc(Cl)cc1Cl	4	10	47	94*	3	6
COc1ccc(C(=O)Nc2ccc(C)cn2)c(OC)c1	1	6	115*	-24	-4	54
Cc1cccnc1Sc1c([N+](=O)[O-])ncn1C	-1	4	-27	-2	-2	-37
NC(=O)c1ccccc1NC(=O)CCc1ccccc1	-5	0	-113	-4	-4	-63
Cc1ccccc1NC(=S)N=Nc1c(O)n(C)c2ccc(S(=O)(=O)N3CCOCC3)cc12	2	8	78*	18	4	-10
Cc1cc(NC(=O)c2cncc(Br)c2)ccc1NC(=O)c1cc2ccccc2o1	/	/	78*	/	12	-5
CCCOc1c(OC)cccc1C1CC(=O)Nc2cc3c(cc21)OCO3 (configuration not stated)	0	1	-3	9	0	-4
COCCOC(=O)c1[nH]c2c(c1C)C(=O)CC(c1ccc(F)cc1)C2 (configuration not stated)	2	10	1	-16	19	9
CCOc1ccc(-c2cc(CCCC(=O)NCc3ccc(C)cc3)no2)cc1	1	6	81*	30	-1	17
O=C(COc1ccccc1)Nc1ccc(S(=O)(=O)Nc2ncccn2)cc1	3	2	-8	-4	5	-13
CCCCCCCN1CCC(=O)N([C@H](CO)CC(C)C)CC1	/	/	-6	/	-4	-4
CC(=O)c1ccc(OC(C)C)c(CC(C(N)=O)C(N)=O)c1	1	5	-4	46*	-3	-45
CC(C)(C)n1nc(-c2ccc(F)cc2)c2c(N)ncnc21	-3	-2	71*	-24	-2	-41
CC(Nc1cccnc1)=C(C#N)C#N	0	4	-10	0	-1	-22
SMILES	Ba/F3 V617F tox	BaF3 tox	aSyn UTR inh	APP 5UTR inh	IEC-6 tox	KLF5 inh
COc1cccc(C(=O)Nc2ccc3[nH]c(=O)[nH]c3c2)c1OC	/	/	68*	/	4	-14
C(=N\Nc1ccc2ccccc2n1)/c1ccc2c(c1)OCCO2	-1	-1	108*	-48	4	58
CCN1CCN(CCCN(Cc2ccco2)C(=S)Nc2cc(Cl)ccc2C)CC1	63*	69*	16	-6	3	-26
CC1(C)C2CCC1(CS(=O)(=O)NCc1ccc(Cl)cc1Cl)C(=O)C2 (configuration not stated)	/	/	8	/	-1	-27
Cc1sc(NC(=O)c2c(F)cccc2F)nc1-c1ccccc1	/	/	21	/	-1	-33
CCOc1ccc(NC(=O)C2CSC(c3ccncc3)=N2)cc1 (configuration not stated)	2	7	-25	46*	8	18
COc1ccc(C(=O)NC(=S)NNC(=O)c2cnccn2)cc1OC	-4	6	90*	20	-1	-13
CSc1ccc(C2NN=C(c3ccccc3)S2)cc1 (configuration not stated)	/	/	68*	/	/	/
CCc1ccc(-c2nc(CSCC(=O)N3CCN(c4ccccn4)CC3)c(C)o2)cc1	2	4	82*	14	-3	7
O=C(Nc1ccc2c(c1)OCCO2)c1cc(F)c(F)cc1Cl	/	/	-195	/	-2	-104
CC(C)c1ccc(/C=C2\SC(=S)N(CCC(=O)NCCCn3ccnc3)C2=O)cc1	/	/	98*	/	-4	16
Cc1ccc(NC(=S)NNC(=O)CSc2nc3ccccc3c(=O)n2-c2ccc(C)cc2)cc1	2	43*	32	-13	-1	25
O=C(O)CCn1c(-c2ccccn2)nc2ccccc21	/	/	-8	/	2	-45
Cc1onc(-c2ccccc2)c1CNS(=O)(=O)c1cccc(Br)c1	-3	-1	16	/	-1	-1
COc1ccc(Nc2nc(-c3c(C)nc4ncccn34)cs2)cc1	83*	83*	/	94*	86*	84*
N/C(=N\OC(=O)c1ccccc1[N+](=O)[O-])c1ccccn1	0	37*	-104	-104	5	-133
CNc1c(NS(=O)(=O)c2ccc(CC(C)C)cc2)c(=O)oc2ccccc12	/	/	-3	/	2	0
FC(F)Sc1ccc(-n2cc(-c3ccccc3)[n+]3c2CCC3)cc1	60*	69*	-10	-17	-2	-11
Cc1nc2ccc(C(=O)N3CCCC(CO)(Cc4ccc(F)cc4F)C3)cc2nc1C (configuration not stated)	/	/	-16	/	-4	-3
CCOC(=O)c1cnc2c(OC)cccc2c1N1CCN(c2ccccc2OC)CC1	7	6	62*	-3	0	-16
CCn1c(/C=C/N(C)c2ccccc2)[n+](CC)c2ccc(Cl)cc21	87*	65*	1	-9	15	-12
Cc1nnn(-c2nonc2N)c1C(=O)N/N=C/c1cccc2ccccc12	-4	3	6	-4	5	0
COc1ccc(OC)c(NC(=O)CCCSc2ccccc2)c1	/	/	6	/	-8	-20
CCOc1cc(/C=C(\C#N)C(=O)Nc2ccccc2C(=O)O)ccc1OC(=O)c1ccc(C)cc1	/	/	-18	/	-2	-35
O=[N+]([O-])c1ccc(COP(=O)(O)OCc2ccc([N+](=O)[O-])cc2)cc1	/	/	8	/	/	/
N#CCCN1CCN(C(=S)c2ccc(-c3ccc(Cl)cc3)o2)CC1	-2	93*	-88	5	-5	-35
